In PubChem BioAssay (Tox21):
Where “and” joins values, the source holds several entries; their conditions need not be identical. Identical values can stand only once. Inconclusive results are not listed. Unmarked numbers belong to inactive results. Calls of active or inactive are those of the source. The call rests on the fitted dose curve; in most records, active means well fitted inhibition curve with a large enough effect in the repeat runs; inconclusive means weak or mixed curves; inactive means no such curve, though single readings can be large or run the other way.

Molecular target: Cytochrome P450 1A2 (Homo sapiens) (UniProt P05177)
Sequence (P05177 whole entry, looked up): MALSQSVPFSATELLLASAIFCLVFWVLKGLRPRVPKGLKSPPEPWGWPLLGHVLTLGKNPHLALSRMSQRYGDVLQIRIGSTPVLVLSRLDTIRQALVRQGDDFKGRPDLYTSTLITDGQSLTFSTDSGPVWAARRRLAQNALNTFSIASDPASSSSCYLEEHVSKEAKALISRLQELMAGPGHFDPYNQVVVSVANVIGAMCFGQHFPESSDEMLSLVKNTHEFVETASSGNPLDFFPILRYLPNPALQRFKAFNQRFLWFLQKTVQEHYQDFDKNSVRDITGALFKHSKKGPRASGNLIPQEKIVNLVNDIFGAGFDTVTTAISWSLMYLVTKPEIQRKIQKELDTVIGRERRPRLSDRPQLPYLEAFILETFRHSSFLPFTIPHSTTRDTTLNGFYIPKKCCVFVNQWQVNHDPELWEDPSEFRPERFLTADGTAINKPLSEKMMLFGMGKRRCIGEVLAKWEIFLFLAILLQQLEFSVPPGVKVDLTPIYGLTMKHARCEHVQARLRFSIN
Assay: Cytochrome P450 Family 1 Subfamily A Member 2 (CYP1A2) small molecule antagonists: luciferase reporter qHTS assay (AID 1671199); further: nearly all actives have a fitted effect of over 50% in size
Details: P450-Glo CYP1A2 enzyme, luciferin luminescence, 1 h; series mostly up to 115 µM; activity change, negative = inhibition: at the top concentration
In short: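 P450-Glo CYP1A2 enzyme–proluciferin substrate mix with compound 10 min at room temperature, then NADPH regeneration 1 h at room temperature. Luciferin detection reagent added, luminescence read after 20 min; furafylline positive control.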
On the % scale 0 is the no-effect control and ±100 the full control effect; potency means the concentration at half of the fitted maximal effect.

| Structure (SMILES) | activity change, negative = inhibition | Potency |
| --- | --- | --- |
| c1ccc2c(c1)OCC(C1=NCCN1)O2 (centres undefined) | -11.6% [at 53 µM] |  |
| CC(C)CCCCCOC(=O)c1ccccc1C(=O)OCCCCCC(C)C |  | 35.2 µM (active) |
| CC(C)CC(C)N (centres undefined) | -15.8% |  |
| CCOC(=O)c1ccccc1S(=O)(=O)NC(=O)Nc1nc(Cl)cc(OC)n1 | -20% |  |
| Cn1cc(C2=C(c3cn(C4CCN(Cc5ccccn5)CC4)c4ccccc34)C(=O)NC2=O)c2ccccc21 | 11.9% [at 53 µM] |  |
| CN(CCCC(O)c1cccnc1)N=O (centres undefined) | -3.3% |  |
| Nc1ccc(Sc2ccc(N)cc2)cc1 |  | 35.6 µM (active) |
| Oc1ccc(C(c2ccc(O)cc2)(C(F)(F)F)C(F)(F)F)cc1 | -21.3% |  |
| Brc1c(Br)c(Br)c(Oc2c(Br)c(Br)c(Br)c(Br)c2Br)c(Br)c1Br | -11% [at 23.6 µM] |  |
| CN(C)S(=O)(=O)N(SC(F)(Cl)Cl)c1ccccc1 |  | 22.4 µM (active) |
| N#CC(Cl)Cl |  | 61.6 µM (active) |
| Nc1ccc(Cc2ccc(N)c(Cl)c2)cc1Cl |  | 27.3 µM (active) |
| CCC(C)c1cc([N+](=O)[O-])cc([N+](=O)[O-])c1OC(=O)C=C(C)C (centres undefined) |  | 35.6 µM (active) |
| Cc1cc(C)c(C2=C(OC(=O)CC(C)(C)C)C3(CCCC3)OC2=O)c(C)c1 | -15% |  |
| COc1ccc(N)cc1N |  | 6.53 µM (active) and 38.3 µM (active) |
| S=C=Nc1cccc2ccccc12 |  | 8.85 µM (active) |
| CC(=[OH+])/C=C(/C)[O-].CC(=[OH+])/C=C(\C)[O-].CC(=[OH+])/C=C(\C)[O-].[Al] | 1.64% |  |
| O=C1C=CC(=O)c2ccccc21 |  | 25.2 µM (active) |
| CCCCOP(=O)(CCCC)OCCCC |  | 31.7 µM (active) |
